Hits are enriched below; roughly 1.4% of the tested compounds scored in any of these assays.
p-CIP stab down – p/CIP protein destabilization | Q05BA5 | F442A p/CIP-EGFP cells, EGFP fluorescence, 16 h | decrease of EGFP signal, % at 10 µM | actives 0.01% (n = 290,000);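 active = EGFP signal decrease of at least 30% at 10 µM or well 3 SD below plate mean, unless failing retest; inactive = the rest, including hits failing retest or dose response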
HTR5A inv ag – HTR5A inverse agonism, opioid heterodimer counter-screen; inhibition, % at 9.3 µM; HTR5A cell line, luminescence; AID 504634; actives 0.083% (n = 340,000); in the data active = inhibition mostly above about 23%, no sharp cut-off; inactive = mostly below about 18%
MIN6 prolif – inducers of beta-cell replication in MIN6 cells; MIN6 cells proliferation, ATPlite luminescence, 48 h; cells starved in 0.2% serum; 100% = growth in 10% serum; proliferation, % at 10 µM; actives 0.29% (n = 330,000); AID 2380;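 active = compounds whose signal lies at least 3.5 SD above the mean of all wells on their plate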
OPRM1-OPRD1 ag – agonists of human mu-delta opioid receptor heterodimerization; cells, OPRM1-OPRD1 heterodimerization, luminescence; actives 0.3% (n = 340,000); activation, % at 9.3 µM; P35372+P41143
HTR5A ag ctr – HTR5A agonism, opioid heterodimer counter-screen. actives 0.61% (n = 340,000). activation, % at 9.3 µM. P47898. HTR5A agonist assay, luminescence, cell-based; in the data active = activation mostly above about 9.5%, no sharp cut-off; inactive = mostly below about 7.6%
MOR-DOR inv ag – mu-delta opioid heterodimer inverse agonism. P35372+P41143. cell-based MOR-DOR heterodimer luminescence. inhibition, % at 9.3 µM. actives 0.21% (n = 340,000). AID 504357; in the data active = inhibition above about 22%, passing the limit was not always enough
MOR-DOR ag conf – OPRM1-OPRD1 heterodimer agonism, confirmation | shares compounds with OPRM1-OPRD1 ag | cells, MOR-DOR heterodimerization, luminescence complementation | actives 45% (n = 830) | activation, % at 9.3 µM
HTR5A ag ctr2 – HTR5A agonism, opioid heterodimer counter-screen | shares compounds with OPRM1-OPRD1 ag | HTR5A agonist counterscreen, cell luminescence | activation, % at 9.3 µM | actives 8% (n = 830) | AID 504905; in the data active = activation above about 17%
Hits are given with their value; – = inactive; · = no result shown; ! = repeats disagree. Cut-off read from the data, not from the text of the source, unless noted: active = activation above about 18%; inactive = the rest.

SMILES	p-CIP stab down	HTR5A inv ag	MIN6 prolif	OPRM1-OPRD1 ag	HTR5A ag ctr	MOR-DOR inv ag	MOR-DOR ag conf	HTR5A ag ctr2
COc1ccc(-n2c(N)c(C(=O)NCC3CCCO3)sc2=S)cc1 (stereo unspecified)	–	–	–	–	–	–	·	·
COc1ccc(OC)c(N(CC(=O)Nc2cccnc2)S(=O)(=O)c2ccc(C)cc2)c1	–	–	–	65.4	–	–	46.7	–
O=C1C=CC(=O)c2c(O)c(N3CCN(CCOCCO)CC3)c(Br)c(O)c21	·	–	·	25.2	–	–	–	–
CCOc1cc(C(=O)CSc2nnc(CNc3ccc(Cl)cc3)o2)ccc1NC(=O)CC	–	–	–	65.2	29.7	–	77.2	24.6
CC1=CC2=NC(=O)C(c3ccccc3)C(=O)N2C=C1 (stereo unspecified)	·	–	·	–	–	–	·	·
C=C1C[C@H](O[C@@H]2O[C@H](CO)[C@@H](O)[C@H](O)[C@H]2O)[C@@H]2[C@H](OC(=O)[C@H]2C)[C@H]2[C@H](C)[C@H](O)C[C@@H]12	·	–	–	–	–	–	·	·
C[C@H](NC(=O)c1ccco1)C(=O)N1CCN(c2ccc(C(F)(F)F)cn2)CC1	·	–	–	–	–	–	·	·
CCc1nnc(NC(=O)c2ccc(OC)cc2OC)s1	–	–	–	–	–	–	·	·
CCc1ccc(OCC(=O)Nc2ccc(S(=O)(=O)N3CCCC3)cc2)c(Br)c1	–	–	–	19.4	–	–	–	–
Cc1cc(/C=C2/C(=O)NN(c3ccccc3)C2=O)c(C)n1-c1cccc(O)c1	–	–	–	19.8	–	–	–	–
Clc1ccc2c(N/N=C/c3ccccc3Br)ccnc2c1	–	–	–	51.8	–	–	53.3	–
O=C(OC1C2CCC1C1CN(CCc3ccccc3)CC12)c1ccccc1 (stereo unspecified)	–	–	–	18.1	–	–	59.9	–
COCCN(C(=O)CSc1ncccn1)c1c(N)n(Cc2ccccc2)c(=O)[nH]c1=O	·	–	–	–	–	–	·	·
Cc1cc(C(=O)CC#N)c(C)n1-c1ccc(OC(F)F)cc1	–	–	–	–	–	–	·	·
Clc1ccc(C2[C@H]3CN(Cc4cccnc4)[C@H](c4ccccc4)C34CC2(c2cccnc2)C4)cn1 (stereo partly specified)	–	–	–	53.9	–	–	–	–
O=C(N/N=C/c1cccnc1)c1ccccc1OCc1ccc(Br)cc1	–	–	–	23.8	–	–	–	–
O=C(NC(=S)Nc1ccc(Cl)cc1)c1ccccc1	–	–	–	–	–	–	·	·
CN1CCN(Cc2nc3ccccc3c(=O)n2Cc2nc(-c3ccc4ccccc4c3)cs2)CC1	–	–	·	20.1!	9.0	–	48.6	–
Cc1ccc(-c2nc(NC(=O)c3nn(C)cc3[N+](=O)[O-])sc2C)cc1	–	–	–	–	–	–	·	·
C[C@H]1O[C@@H](O[C@H]2[C@@H](O)C[C@H](O[C@H]3[C@@H](O)C[C@H](O[C@H]4CC[C@@]5(C)[C@H](CC[C@@H]6[C@@H]5C[C@@H](O)[C@]5(C)[C@@H](C7=CC(=O)OC7)CC[C@]65O)C4)O[C@@H]3C)O[C@@H]2C)C[C@H](O)[C@@H]1O	–	–	–	64.9	–	–	–	104.6
C(=N\Nc1nc(Nc2ccccc2)nc(Nc2ccccc2)n1)/c1ccncc1	–	–	–	19.8	–	–	–	–
CC(C)CN(C(=O)COC(=O)Cc1c[nH]c2ccccc12)c1c(N)n(Cc2ccccc2)c(=O)[nH]c1=O	·	–	–	–	–	–	·	·
C/C(=N/Nc1ccnc2cc(Cl)ccc12)c1ccc(N)cc1	·	–	–	20.5	–	–	41.5	–
C[C@@H](C[C@@H](O)[C@H](O)C(C)(C)O)[C@@H]1CC[C@]2(C)C3=CC[C@H]4C(C)(C)C(=O)CC[C@]4(C)[C@H]3CC[C@@]12C	–	–	–	19.2	–	–	–	–
COc1ccc(CNC(=O)C[C@H]2C[C@H](C(=O)N(C(C)C)C(C)C)[C@@]3(C)c4[nH]c5cc(-c6ccco6)ccc5c4CCN3C2=O)cc1OC	·	–	·	–	–	–	·	·
SMILES	p-CIP stab down	HTR5A inv ag	MIN6 prolif	OPRM1-OPRD1 ag	HTR5A ag ctr	MOR-DOR inv ag	MOR-DOR ag conf	HTR5A ag ctr2
Cc1ccc2nc(-c3ccc(NC(=O)Cc4cccs4)cc3)[nH]c2c1	–	–	–	22.6	–	–	–	–
Nn1c(-c2ccccc2Cl)nnc1-c1ccccc1Cl	–	–	–	18.1	–	–	–	–
O=C(Nc1cccc(NC(=O)c2cccc([N+](=O)[O-])c2)n1)c1cccc([N+](=O)[O-])c1	–	–	–	23.5	–	–	18.2	–
C(=N\Nc1nc(Nc2ccccc2)nc(Nc2ccccc2)n1)/c1cccnc1	–	–	–	–	–	–	·	·
C/C(=N/NC(=O)CNC(=O)c1ccccc1)c1ccc(C)cc1	–	–	–	–	–	–	·	·
CCC1(c2ccc(OC)cc2)NC(=O)N(CC(=O)c2ccc3c(c2)OCCO3)C1=O (stereo unspecified)	·	–	–	–	–	–	·	·
CCN(C[C@H]1N[C@@](Cc2ccccc2)(C(=O)OC)[C@H]2C(=O)N(C)C(=O)[C@@H]12)S(=O)(=O)c1ccc(OC)cc1	·	–	–	–	–	–	·	·
Nc1c(N(Cc2ccccc2)C(=O)COc2cccc(Cl)c2)c(=O)[nH]c(=O)n1Cc1ccccc1	·	–	–	20.6	–	–	–	–
CC[n+]1c(/C=C/N(C)c2ccccc2)n(-c2ccccc2)c2ccc(-c3nc4ccccc4s3)cc21	–	–	–	21.7	9.9	–	–	–
CCC1(CC)Cc2ccccc2C(=C(C#N)C#N)N1	–	–	–	–	–	–	·	·
CN(CC(=O)Nc1cccc(S(=O)(=O)NC2=NCCC2)c1)Cc1ccccc1Cl	·	–	–	–	–	–	·	·
O=C(Nc1ccc(F)cc1)C1CCCN(C2=NS(=O)(=O)c3ccccc32)C1 (stereo unspecified)	·	–	–	–	–	–	·	·
FC(F)(F)c1ccc(C2[C@H]3CN(Cc4cccnc4)[C@H](c4ccccc4)C34CC2(c2cccnc2)C4)cc1 (stereo partly specified)	–	–	–	48.6	–	–	68.1	–
CC=Cc1cc(OC)c2c(c1)C(C)C(c1ccc(O)c(OC)c1)O2 (stereo unspecified)	·	–	·	–	–	–	·	·
O=C1C(O)=CC(=C(c2ccccc2)c2ccccc2)c2ccccc21	·	–	·	20.0	–	–	–	–
COCC(=O)OC1CCn2c1nc1c2C(=O)C(C)=C(NC(C)=O)C1=O (stereo unspecified)	·	–	·	22.6	–	–	–	–
COc1cc(Cl)c(C)cc1NC(=O)CC1SC(N2CCOCC2)=NC1=O (stereo unspecified)	·	–	–	–	–	–	·	·

Source: PubChem BioAssay (several laboratories)
